Source: PubChem
Shown are actives, neighbours in structure and some others; about 3.6% of the full set was active somewhere.
HSF1 activator = HSF-1 activators, primary screen, NIH3T3-HGL cells, MG132 stress, luminescence, single point | NIH3T3-HGL HSF-1 luciferase reporter, 8 h; 100% = twice DMSO control signal | activation, % at 9 µM | 300,000 compounds, 1.7% hits | AID 504408, 2011;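 active = mean replicate activation of at least 50% with a set share of replicates each reaching 50%; inconclusive = only one of those two conditions met; inactive = mean below 50% and too few replicates reaching it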
HSF1 inh = HSF1 inhibitors in luciferase reporter cells, primary screen, cell-based, NIH3T3, luminescence; NIH3T3-HGL HSE-luciferase, MG132-induced, luminescence 8 h; hits give low values; activity change, negative = inhibition, % at 7.5 µM (by protocol); 300,000 compounds, 0.77% hits; AID 2098, 2009;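 active = more than half of replicate wells show activity change below -50%, luminescence cut by over half; inconclusive = some wells, but at most half, below -50%; inactive = no replicate well below -50%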;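 also: luciferase reports HSF-1 transcriptional activity via heat shock element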
LMP1 NFkB inh = EBV LMP1-driven NF-kappaB luciferase reporter inhibitors, primary screen, cell-based, luminescence, single point; LMP1-induced NF-kappaB luciferase reporter cells; inhibition, % at 12.5 µM; 350,000 compounds, 0.69% hits; in the data active = inhibition above about 41%; inconclusive = no clear call, values can overlap the other calls
LGR2 inh = inhibitors of bursicon-induced LGR2 CRE-luciferase signal, primary screen, cell-based, HEK293, CRE-luciferase reporter, bursicon stimulation | Drosophila bursicon receptor LGR2 (rickets) | bursicon-stimulated, 4 h | inhibition, % at 9.99 µM | 380,000 compounds, 0.35% hits | AID 720647, 2013;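 active = drop in luminescence signal, shown as inhibition above about 50% in the replicate tests, limit read from the data, passing the limit was not always enough; inconclusive = probably only some replicates passing the limit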;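 also: agonist challenge used bursicon conditioned medium at about half maximal strength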
TWEAK-Fn14 inh = inhibitors of TWEAK-Fn14 signaling, primary screen, luciferase reporter cells, uHTS; TWEAK-stimulated Fn14 reporter cells, luciferase luminescence, 8 h; inhibition, % at 10 µM; 360,000 compounds, 2% hits; AID 1159606, 2016; in the data active = inhibition above about 50%
TROY NFkB inh = inhibitors of TROY-driven NF-kB signaling, primary screen, Q293 LMP1-TROYcd cells, NF-kB luciferase, uHTS; 360,000 compounds, 0.98% hits; inhibition, % at 10 µM; Q293 LMP1-TROYcd NF-kB luciferase reporter, 4 h;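 active = compounds whose plate-normalised and pattern-corrected inhibition of the luciferase reporter signal at the single screening dose is 50% or more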
Large screens that a line does not name were inactive.

O=S(=O)(c1ccc(-c2cn3ccccc3n2)cc1)N1CCOCC1	none (no result: LGR2 inh)
COc1cc(C(=O)O/N=C(\N)c2ccccn2)cc(OC)c1OC	none
C[C@H]1CN([C@@H](C)CO)C(=O)c2cccc(NC(=O)Nc3ccc4c(c3)OCO4)c2O[C@H]1CN(C)Cc1ccc(Oc2ccccc2)cc1	none (no result: HSF1 activator, HSF1 inh, LMP1 NFkB inh, TWEAK-Fn14 inh, TROY NFkB inh)
CCN(Cc1ccccc1)c1ccc(/C=N/N=C(N)N)cc1	LGR2 inh 62
CSc1sc(C(=O)O)c2c1C(=O)CC(C)(C)C2	none
CCOC(=O)c1c(NC(=O)c2nn(CC)cc2Br)c(C#N)nn1-c1ccccc1	HSF1 activator 52.1
O=C(NC1CCC1)[C@H]1[C@H](CO)[C@H]2Cn3c(ccc(-c4ccccc4)c3=O)[C@H]2N1CC1CC1	none (no result: HSF1 activator, HSF1 inh, LMP1 NFkB inh, TWEAK-Fn14 inh, TROY NFkB inh)
O=S(=O)(c1cc(Cl)ccc1Cl)N1CCC2(CC1)OCCO2	HSF1 inh -72
O=C1C(C=Nc2ccccc2)=C(O)c2ccccc21	HSF1 activator 53.7, TWEAK-Fn14 inh 60.8, TROY NFkB inh 52.5 (no result: LGR2 inh)
COc1ccc(O)c(/C=N/NC(=S)NCCc2ccccc2)c1	none
Cn1c(=N)n(CC(=O)c2ccc(Cl)c(Cl)c2)c2ccccc21	HSF1 inh -63, TWEAK-Fn14 inh 85
Cc1nn(Cc2ccccc2Cl)c2sc(C(=O)Nc3ccccc3N3CCOCC3)cc12	TWEAK-Fn14 inh 61
O=C(O)CCc1ccc(-c2ccc(Br)cc2)n1Cc1ccco1	HSF1 activator 116 (no result: LGR2 inh)
COCCCNCC(O)COc1ccccc1F (stereo unspecified)	TWEAK-Fn14 inh 98
COc1cc(/C=C/[N+](=O)[O-])ccc1OC(=O)c1cc2ccccc2oc1=O	TROY NFkB inh 53 (no result: LGR2 inh)
COc1ccccc1Oc1cc(C#N)c(C#N)cc1-n1nnc2ccccc21	HSF1 activator 79
Oc1ccccc1/C=N/Nc1nccnc1Cl	LMP1 NFkB inh 58 (no result: LGR2 inh)
O=C(c1ccc(F)cc1)N1CC(=O)N2[C@H](CO)[C@H](c3ccc(C#CC4CCCC4)cc3)[C@H]2C1	none (no result: HSF1 activator, HSF1 inh, LMP1 NFkB inh, TWEAK-Fn14 inh, TROY NFkB inh)
Cc1ccc(N2C(=O)N(CC(=O)NCc3ccc(Cl)cc3)C(=O)C2C)cc1 (stereo unspecified)	none (no result: LGR2 inh)
O=C(O)c1ccc(CSc2nc3ccc(N4C(=O)C5C6C=CC(C6)C5C4=O)cc3s2)cc1 (stereo unspecified)	TWEAK-Fn14 inh 51
COc1ccc(NC(=O)Nc2ccc3c(c2)C(=O)N([C@@H](C)CO)C[C@@H](C)[C@H](CN(C)C(=O)Nc2c(C)noc2C)OCCCC[C@H](C)O3)cc1	none (no result: HSF1 activator, HSF1 inh, LMP1 NFkB inh, TWEAK-Fn14 inh, TROY NFkB inh)
Cc1csc(NC(=O)CCc2c(C)nc3cc(-c4ccc(Cl)cc4)nn3c2C)n1	TWEAK-Fn14 inh 62 (no result: HSF1 activator, HSF1 inh)
C[C@H]1CN([C@@H](C)CO)C(=O)Cc2cc(NS(=O)(=O)c3cn(C)cn3)ccc2O[C@H]1CN(C)S(=O)(=O)c1ccccc1	none (no result: HSF1 activator, HSF1 inh, LMP1 NFkB inh, TWEAK-Fn14 inh, TROY NFkB inh)
C[C@@H]1CCCCO[C@H](CN(C)S(=O)(=O)c2ccccc2)[C@H](C)CN([C@@H](C)CO)C(=O)c2cc(NC(=O)CCCN(C)C)ccc2O1	none (no result: HSF1 activator, HSF1 inh, LMP1 NFkB inh, TWEAK-Fn14 inh, TROY NFkB inh)
O=C(Nc1ccc2c(c1)CCCN2C(=O)c1cccs1)c1ccccc1	none
CCCc1cc(=O)[nH]c(Nc2ccc3c(c2)OCCO3)n1	HSF1 inh inconclusive, TWEAK-Fn14 inh 58
C[C@@H]1CCCCO[C@@H](CN(C)C(=O)CCC(F)(F)F)[C@@H](C)CN([C@H](C)CO)C(=O)c2cc(NC(=O)Nc3ccc4c(c3)OCO4)ccc2O1	none (no result: HSF1 activator, HSF1 inh, LMP1 NFkB inh, TWEAK-Fn14 inh, TROY NFkB inh)
COc1ccccc1OC(=O)c1cc2ccccc2oc1=O	none
Cc1cccc(C)c1NC(=O)c1nc(S(=O)(=O)Cc2ccccc2)ncc1Cl	HSF1 activator 596, LMP1 NFkB inh 44, TWEAK-Fn14 inh 74, TROY NFkB inh 53
COC(=O)c1cc(C(=O)c2cc(Cl)ccc2O)coc1=N	TWEAK-Fn14 inh 70
Cc1ccc(C(=O)Nc2ncc(C)s2)o1	none
COc1ccccc1NC(=O)N1CC[C@H]2[C@@H]1c1cc(-c3ccccc3)ccc1N(C)[C@H]2CO	none (no result: HSF1 activator, HSF1 inh, LMP1 NFkB inh, TWEAK-Fn14 inh, TROY NFkB inh)
COc1ccc(-n2nc(C(=O)c3cccs3)cc(-c3nc4ccccc4[nH]3)c2=N)cc1	LMP1 NFkB inh 59 (no result: LGR2 inh)
Cc1cc(S(=O)(=O)c2ccc([N+](=O)[O-])cn2)ccc1Br	LMP1 NFkB inh 74, LGR2 inh inconclusive, TWEAK-Fn14 inh 60, TROY NFkB inh 72
COc1ccc(/C=N/Nc2nccnc2Cl)cc1	TWEAK-Fn14 inh 60 (no result: LGR2 inh)
